# Screening results: PubChem BioAssay, several laboratories
# Most compounds without a hit are left out; they make up all but 0.82% or so of the library.
# LANA DNA inh: KSHV C-LANA DNA binding inhibition; MBP-C-LANA/FAM-LBS DNA binding, fluorescence polarization; inhibition, % at 9 µM; hit rate 0.078% among 340,000; AID 504423;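 active = highest replicate inhibition at or above 60% at 9 µM, even if other replicates fall short; inactive = all replicates below 60% inhibition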;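 note: 0% = neutral control wells and 100% = 4 µM acridine orange control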
# RTF Ca sens act: increases calcium sensitivity of human cardiac regulated thin filaments; P19429+P45379; IANBD-labeled TnC RTF fluorescence at EC20 calcium; 0% EC20 calcium, 100% full calcium; activation, % at 7.2 µM; hit rate 0.24% among 340,000; AID 493008;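 active = activation above the mean over all tested compounds plus 3 SD, cut at about 30% in these data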;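 note: rise in fluorescence read as greater calcium sensitivity of cardiac thin filaments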
# E coli Lon inh: inhibits E. coli Lon protease. AID 602123. purified E. coli Lon protease, fluorescence polarization. hit rate 0.42% among 360,000. P0A9M0. inhibition, % at 7.94 µM; in the data active = inhibition above about 13%, passing the limit was not always enough;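 note: 0% = enzyme with probe and DMSO and 100% = no enzyme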
# Keap1-Nrf2 PPI: Keap1-Nrf2 (human) interaction inhibition; inhibition, % at 9.4 µM; Keap1 Kelch-Nrf2 peptide fluorescence polarization, 1536-well; hit rate 0.15% among 340,000; Q14145; in the data active = inhibition above about 12%;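 note: human Keap1 Kelch domain with fluorescein labeled Nrf2 9mer peptide probe; 0% = neutral control wells and 100% = peptide positive control; higher means more block of Keap1 binding to Nrf2 peptide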
# Target sequence (Q14145 whole entry, looked up, the tested form may be a part): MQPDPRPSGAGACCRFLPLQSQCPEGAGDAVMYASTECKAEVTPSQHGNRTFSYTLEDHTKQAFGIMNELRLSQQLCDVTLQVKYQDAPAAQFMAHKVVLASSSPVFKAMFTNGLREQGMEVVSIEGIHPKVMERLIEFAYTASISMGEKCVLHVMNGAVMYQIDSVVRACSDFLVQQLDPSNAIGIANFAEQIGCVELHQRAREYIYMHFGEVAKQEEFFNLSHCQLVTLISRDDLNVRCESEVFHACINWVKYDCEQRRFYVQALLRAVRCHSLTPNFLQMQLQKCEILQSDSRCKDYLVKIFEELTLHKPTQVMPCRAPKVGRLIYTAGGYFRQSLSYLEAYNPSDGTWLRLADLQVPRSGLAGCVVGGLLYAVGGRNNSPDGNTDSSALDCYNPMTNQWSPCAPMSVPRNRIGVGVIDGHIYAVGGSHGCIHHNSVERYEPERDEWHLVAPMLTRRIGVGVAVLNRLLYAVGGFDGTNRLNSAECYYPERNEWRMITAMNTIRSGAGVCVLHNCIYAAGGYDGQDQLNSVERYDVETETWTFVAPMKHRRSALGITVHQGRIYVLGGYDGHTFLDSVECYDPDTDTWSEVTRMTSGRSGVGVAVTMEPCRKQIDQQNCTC
# Cardiac RTF inh: cardiac RTF calcium desensitization; AID 493244; P19429+P45379; hit rate 0.12% among 340,000; inhibition, % at 7.15 µM; IANBD-labeled cardiac RTF, Ca2+ fluorescence;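 active = inhibition above the mean inhibition of all tested compounds plus 3 SD, cut at about 17% in these data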;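 note: assay run at fixed EC70 calcium of 1.6 mM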
# Keap1 Kelch bind: Keap1 (human) Kelch domain binding | Keap1 Kelch thermal shift, delta Tm; active compounds read high | max delta Tm, degrees C | shares compounds with Keap1-Nrf2 PPI | hit rate 8% among 400; in the data active = max delta Tm above about 0.48 degrees C
# Sypro dye melt: dye artifact in Keap1 thermal shift counter-screen; shares compounds with Keap1-Nrf2 PPI; Sypro Orange dye-only thermal melt, no protein, delta Tm; top dose 26 µM; delta Tm, degrees C (test concentration not listed); 140 tested, under 10 active;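 active = at highest dose tested, delta Tm positive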
# eLon confirm: confirmation of E. coli Lon protease inhibitors | AID 602230 | shares compounds with E coli Lon inh | purified E. coli Lon, fluorescence polarization | inhibition, % at 7.94 µM | hit rate 31% among 1,400; in the data active = inhibition above about 16%;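 note: 0% = enzyme with probe and DMSO and 100% = no enzyme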
# An asterisk follows results filed as active; i = inactive; / = no result given; + = active, no number.
SMILES,LANA DNA inh,RTF Ca sens act,E coli Lon inh,Keap1-Nrf2 PPI,Cardiac RTF inh,Keap1 Kelch bind,eLon confirm,others
CCCCOCCCNC(=O)C[C@@H]1C[C@@]2(C(=O)OCC)CCCC=C2N(Cc2ccc(Cl)cc2Cl)C1=O,/,/,-0.4,/,/,/,/,
NC(=O)c1ccc2c(=O)c(O)c(-c3cc(Cl)c(N)c(Cl)c3)[nH]c2c1,14.1,1.6,52.2*,-0.6,-5.7,/,19.5*,
O=C(CCCN1C(=O)/C(=C/c2ccco2)SC1=S)Nc1cccc(C(=O)O)c1,60.3,-5.2,-2.0,-0.2,-0.8,/,/,
Clc1ccc(C2=CC(c3ccco3)n3ncnc3N2)cc1 (stereo unspecified),47.8,217.4*,138.8*,27.5*,-204.7,-0.02,74.7*,Sypro dye melt=-33.9
N#CC1=C(N)C(C#N)(C#N)[C@H](c2cccnc2)[C@H]2CN(C(=O)OCc3ccccc3)CC=C12,3.5,1.5,6.6,-6.2,-2.2,/,/,
N#CC1=C(N)Oc2ccc3ccc(O)cc3c2C1c1ccsc1 (stereo unspecified),86.6*,98.9*,+,17.2*,-106.4,-0.12,+,
CC1=NN(C(N)=S)C(=O)C1N=Nc1ccccc1C (stereo unspecified),-0.3,7.4,-1.7,-4.3,2.4,/,/,
CCOC(=O)C1CCCN(C(=O)C2COc3ccccc3O2)C1 (stereo unspecified),-0.1,-0.1,1.3,-4.9,-15.5,/,/,
CCOC(=O)C1CCCN(C(=O)C2c3ccccc3Oc3ccccc32)C1 (stereo unspecified),119.5*,92.8*,+,46.6*,-109.3,-0.16,36.4*,Sypro dye melt=-44.8
O=C(Nc1cccc(C(=O)N2CCCCC2)c1)c1ccc(Cl)cc1,-1.0,0.8,17.4*,3.8,4.3,/,5.1,
c1ccc2c(c1)CCCN2Cc1nnnn1CC1CCCO1 (stereo unspecified),30.6,37.1*,73.5*,20.2*,-64.0,-0.19,34.9*,
CC(=O)NCCc1ccc(C(=O)COC(=O)C2CCCCC2)cc1,-2.1,-1.5,6.5,-5.6,-3.1,/,/,
CC(C)=C(C#N)c1nc2ccccc2s1,2.3,1.3,-51.5,-5.3,-10.6,/,/,
Cc1[nH]c2ccc3ncccc3c2c1C,-2.5,7.6,-8.7,-5.3,-8.5,/,/,
CC(=O)c1ccc(NC(=O)c2cccc(N3C(=O)c4ccccc4C3=O)c2)cc1,0.4,-4.9,4.1,-0.8,3.2,/,/,
COc1ccc(OC)c(/C=C2\Oc3cc(OCC(=O)N4CCC[C@H]4C(=O)O)ccc3C2=O)c1,-1.5,6.9,-13.1,0.2,-7.9,/,/,
COc1ccc(CC(=O)OCc2cc3ccccc3[nH]c2=O)cc1,4.1,-2.5,-9.4,2.7,-7.1,/,/,
CC1(C)CN(C2CCCCC2)C(=O)[C@H]1CC(=O)Nc1ccc(Br)cc1,/,/,-5.1,/,/,/,/,
CCCCC1OC23CCCCC2C(C#N)(C#N)C1(C#N)C(=N)O3 (stereo unspecified),45.4,45.9*,26.4*,24.3*,-31.8,-0.15,4.3,Sypro dye melt=-28.7
c1ccc2[nH]c3cc4ncnc4cc3nc2c1,74.7*,57.9*,153.4*,35.0*,-48.5,0,+,
CC1(C(=O)NS(=O)(=O)c2ccccc2Cl)CCN1C(=O)c1ccccc1CCc1ccccc1 (stereo unspecified),/,/,-1.4,/,/,/,/,
c1ccc(CCn2nnnc2CN2CCCc3ccccc32)cc1,-0.8,9.0,12.7,1.9,-14.2,/,/,
CN(C)CCN(C)Cc1c2ccccc2c(CN(C)CCN(C)C)c2ccccc12,28.4,25.7,124.9*,19.5*,-28.8,-0.15,47.1*,Sypro dye melt=-22
Cc1ccc(/C=C2/SC(=O)NC2=S)o1,31.3,24.5,89.4*,24.5*,-28.4,0.73*,106.8*,
COc1cccc2c1C(=O)c1c(O)c3c(c(O)c1C2=O)CC(O)(C(C)=O)CC3OC1CC(N(C)C)C(O)C(C)O1 (stereo unspecified),117.3*,190.0*,+,+,-269.2,-0.12,+,
CC(C)N1CC=C2C(C#N)=C(N)C(C#N)(C#N)C(c3ccccc3)C2C1 (stereo unspecified),33.3,46.0*,52.8*,12.4*,-77.4,-0.09,19.8*,Sypro dye melt=-29.7
O=C(O)c1ccc2c(c1)C1C=CCC1C(c1cc3c(cc1Br)OCO3)N2 (stereo unspecified),5.4,2.9,1.2,-3.4,-18.4,/,/,
CC(C)CCN1C(=O)c2cccc3c(N)ccc(c23)C1=O,96.1*,658.5*,+,70.5*,i,0.11,142.8*,
O=C(CNC(=O)c1cc(-c2ccccc2)nn1-c1ccccc1)Nc1ccccc1Br,-1.0,4.2,-2.0,-4.5,-7.1,/,/,
CCOc1ccc2ccccc2c1/C=N/NC(=O)c1ccncc1,2.8,10.0,-4.5,0.3,-2.3,/,/,
